Reference: PubChem BioAssay (NCATS)
Records with an inconclusive call do not appear. The source made the active and inactive calls. Calls come from the whole dose curve; as a rule, active = well fitted curve in the direction sought with a large enough effect; inconclusive = small, poorly fitted or top-dose-only effect, or another doubt; inactive = no such curve, though single readings can be large; an effect the other way counts as inactive or inconclusive.

Legend:
[1] = Cell Viability - LYMP2-003 (AID 965);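 note: cells exposed to compounds for 24 h before reading; nearly all actives have a fitted effect of over 50% in size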
Outline: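 Seed 2500 lymphoblastoid cells/well; incubate 5 hr, 37 C; add compounds; incubate 24 hr, 37 C; add CellTiter-Glo, 30 min RT; read luminescence. AC50 from Hill fit.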

[2] = Cell Viability - LYMP2-005 (AID 967); note: series mostly up to about 92 µM
Outline: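 Acute cytotoxicity is scored as a concentration-dependent drop in intracellular ATP in human lymphoblastoid LYMP2-005 cells after 24 h compound treatment. ATP is quantified by luciferase luminescence, and AC50 is derived by Hill-equation modelling.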

[3] = Cell Viability - LYMP2-009 (AID 968); note: series mostly up to about 92 µM; nearly all actives have a fitted effect of over 55% in size
[4] = Cell Viability - LYMP2-011 (AID 969); note: nearly all actives have a fitted effect of over 60% in size
Outline: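 2500 cells/well in complete medium, compound-treated 24 h at 37 C. Viability read as intracellular ATP by CellTiter-Glo luminescence after 30 min at room temperature. AC50 from Hill fits of qHTS concentration-response data.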

[5] = Cell Viability - LYMP2-013 (AID 970); note: series mostly up to about 92 µM; nearly all actives have a fitted effect of over 55% in size
Outline: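 Human lymphoblastoid LYMP2-013 cells, 2500/well, treated 24 h at 37 C in complete medium; viability as intracellular ATP by CellTiter-Glo luminescence after 30 min. AC50 from Hill fits of qHTS concentration-response.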

[6] = Cell Viability - LYMP2-015 (AID 971); note: nearly all actives have a fitted effect of over 55% in size
Outline: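 LYMP2-015 human lymphoblastoid cells (2500/well) in complete medium, compound-treated 24 h at 37 C; viability read as cellular ATP by CellTiter-Glo luminescence after 30 min at room temperature. AC50 from Hill-equation fits of qHTS concentration-response data.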

[7] = Cell Viability - LYMP2-017 (AID 972); note: series mostly up to about 92 µM; nearly all actives have a fitted effect of over 55% in size
Outline: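 LYMP2-017 human lymphoblastoid cells (2500/well) settled 5 hr at 37 C, then exposed to compound 24 hr at 37 C in complete medium. Viability taken as intracellular ATP by CellTiter-Glo luminescence after 30 min at RT; AC50 from Hill fits.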

[8] = Cell Viability - LYMP2-019 (AID 973); note: nearly all actives have a fitted effect of over 55% in size
Outline: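 Human lymphoblastoid LYMP2-019 cells (2500/well) preincubated 5 h at 37 C, then treated 24 h at 37 C in complete medium. Viability by CellTiter-Glo ATP luminescence after 30 min at room temperature; AC50 from Hill fits.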

[9] = Cell Viability - LYMP2-021 (AID 974)
Outline: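 Human lymphoblastoid LYMP2-021 cells, 2500/well in complete medium, treated 24 hours at 37 C. Intracellular ATP by CellTiter-Glo luminescence (30 min, RT); AC50 from Hill fits of concentration-response.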

[10] = Cell Viability - LYMP2-023 (AID 975)
Outline: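 LYMP2-023 human lymphoblastoid cells, 2500/well, preincubated 5 hr at 37 C, then compound-treated 24 hr at 37 C in complete medium. CellTiter-Glo luminescence (ATP) after 30 min at room temperature; AC50 from Hill-equation fits; tetraoctylammonium bromide positive control.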

[11] = Cell Viability - LYMP2-025 (AID 976); note: series mostly up to about 92 µM
Outline: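 Human lymphoblastoid LYMP2-025 cells, 2500/well, exposed 24 h at 37 C in complete medium in 1536-well qHTS. Viability as cellular ATP by CellTiter-Glo luminescence; AC50 from Hill fits of concentration-response data.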

[12] = Cell Viability - LYMP2-002 (AID 977);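 note: series mostly up to about 92 µM; compound exposure lasted 24 h at 37 °C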
Outline: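 Human lymphoblastoid LYMP2-002 cells, 2500 per well, exposed to compounds for 24 h at 37 C in complete medium; viability read as intracellular ATP by CellTiter-Glo luminescence, AC50 from Hill fits.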

[13] = Cell Viability - LYMP2-006 (AID 978); note: series mostly up to about 92 µM; nearly all actives have a fitted effect of over 60% in size
Outline: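 Cells are seeded at 2500 per well and rested 5 hr at 37 C. Compounds are added across a concentration series for 24 hr at 37 C, after which ATP is quantified by luciferase luminescence.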

[14] = Cell Viability - LYMP2-007 (AID 979);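 note: cells exposed to compound for 24 h before reading; nearly all actives have a fitted effect of over 60% in size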
Outline: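 Human lymphoblastoid LYMP2-007 cells (2500/well) preincubated 5 h at 37 C, then treated 24 h at 37 C in complete medium. Viability by CellTiter-Glo ATP luminescence after 30 min at room temperature; AC50 from Hill fits.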

[15] = Cell Viability - LYMP2-008 (AID 980); note: nearly all actives have a fitted effect of over 60% in size
Outline: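 LYMP2-008 lymphoblastoid cells (2500/well) plated 5 h, then treated 24 h at 37 C in complete medium. Viability read as intracellular ATP by CellTiter-Glo luminescence after 30 min at room temperature; AC50 from Hill fits.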

[16] = Cell Viability - LYMP2-010 (AID 981); note: nearly all actives have a fitted effect of over 55% in size; note: potency is the fitted concentration of half-maximal effect
Outline: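 Human lymphoblastoid LYMP2-010 cells (2500/well) treated 24 h at 37 C in complete medium; viability read as intracellular ATP by CellTiter-Glo luminescence. AC50 from Hill fits of concentration-response data; tetraoctylammonium bromide positive control.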

[17] = Cell Viability - LYMP2-012 (AID 982)
[18] = Cell Viability - LYMP2-014 (AID 983); note: series mostly up to about 92 µM; nearly all actives have a fitted effect of over 50% in size
Outline: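 LYMP2-014 human lymphoblastoid cells, 2500/well, treated 24 h at 37 C in complete medium; viability by CellTiter-Glo ATP luminescence after 30 min at room temperature. AC50 from Hill fits of qHTS concentration-response; tetraoctylammonium bromide positive control.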

[19] = Cell Viability - LYMP2-016 (AID 984); note: nearly all actives have a fitted effect of over 55% in size
Outline: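 Cells were seeded at 2500 per well and rested 5 hr before a 24 hr compound exposure at 37 C. Viability was then gauged as cellular ATP by luciferase luminescence, with AC50 values fitted to the Hill equation.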

[20] = Cell Viability - LYMP2-004 (AID 966); note: nearly all actives have a fitted effect of over 65% in size
Outline: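 Lymphoblastoid LYMP2-004 cells, 2500 per well, were preincubated for 5 hr and then treated with compound for 24 h at 37 C in complete medium. Viability was read as cellular ATP by CellTiter-Glo luminescence, and AC50 values were taken from Hill fits to concentration-response data.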

Measured: Potency

NC(=O)c1cnccn1
not listed: [20]
inactive: all other assays above

NS(=O)(=O)c1cc2c(cc1Cl)NC=NS2(=O)=O
inactive: all assays above

CC(=O)Oc1ccccc1C(=O)O
inactive: all assays above

Cn1cnc([N+](=O)[O-])c1Sc1ncnc2nc[nH]c12
inactive: [11] | [12] | [18]
active: [16] 39.8 µM

O=c1[nH]cnc2[nH]ncc12
not listed: [11]
inactive: all other assays above

NC(N)=NC(=O)c1nc(Cl)c(N)nc1N
not listed: [16]
inactive: all other assays above

CCCC(CCC)C(=O)O
inactive: all assays above
